From PubChem BioAssay (NCATS)
Records with an inconclusive call do not appear. Where a call stands in place of a potency, no number is given. Calls of active or inactive are those of the source. Calls come from the whole dose curve; as a rule, active = well fitted curve in the direction sought with a large enough effect; inconclusive = small, poorly fitted or top-dose-only effect, or another doubt; inactive = no such curve, though single readings can be large; an effect the other way counts as inactive or inconclusive.

Tests used:
[1] = target: Aldehyde dehydrogenase, mitochondrial (Homo sapiens) (UniProt P05091); test: qHTS for Inhibitors of the Aldehyde Dehydrogenase Family (ALDH2) Primary screen (AID 2061308); note: nearly all actives have a fitted effect of over 55% in size
[2] = target: Retinaldehyde dehydrogenase 3 (Homo sapiens) (UniProt P47895); test: qHTS for Inhibitors of the Aldehyde Dehydrogenase Family (ALDH1A3) Primary screen (AID 2061315)

Row | SMILES | Potency [1] | Potency [2]
1 | Cc1cc(NS(=O)(=O)c2ccc3c(c2)CCC(=O)N3)ccc1Cl | inactive | inactive
2 | O=C(Nc1ccccc1)c1cccs1 | inactive | inactive
3 | O=[S+]([O-])(c1ccc2c(c1)OCCO2)N1CCN([S+](=O)([O-])c2c(O)cc(F)cc2F)CC1 | inactive | inactive
4 | Cc1ccc(NC(=O)CN2C(=O)N/C(=C\c3cccn3-c3ccc(C(=O)NOCc4ccccc4)cc3)C2=O)cc1 | inactive | inactive
5 | COc1c2c(c(C)c3c1C(=O)OC3)OC1(C)CC(O)C3(O)C(C)(C)OC(=O)CCC3(C)C1C2 (configuration not stated) | inactive | inactive
6 | COCCNc1nc(C)nc2c1nc(-c1ccccc1)n2C1CCN(Cc2ccccc2)C1 (configuration not stated) | inactive | inactive
7 | CN1[C@@H]2CC[C@H]1CC(OC(=O)C(CO)c1ccccc1)C2 (some centres not stated) | inactive | inactive
8 | Cc1ccc(-c2cc(C(=O)Nc3ccc(C#N)cc3)c3ccccc3n2)cc1C | inactive | inactive
9 | Cc1ccc(S(=O)(=O)Nc2cnccc2C(=O)Nc2nc(C3CCC3)cs2)cc1 | inactive | inactive
10 | O=C([C@H](Cc1ccc(O[S+](=O)([O-])c2cccc3cccnc23)cc1)N[S+](=O)([O-])c1cccnc1)N1CCN(c2ccccc2)CC1 | inactive | inactive
11 | O=S(=O)(c1ccc2c(c1)OCCO2)N1CCN(S(=O)(=O)c2ccc(Br)cc2F)CC1 | inactive | inactive
12 | O=C1NC(=O)/C(=C/c2ccco2)N1 | inactive | inactive
13 | Cc1cc(NC(=O)Nc2cccc(-c3ccncc3)n2)ccc1Cl | inactive | inactive
14 | COc1ccc(Cn2ncc3c4sc(C)cc4n(C)c3c2=O)cc1F | inactive | inactive
15 | O=Cc1ccc(N2CCN(S(=O)(=O)c3ccc4c(c3)CC(=O)N4)CC2)cc1 | inactive | inactive
16 | CC(C)(C)NS(=O)(=O)c1cccc(-c2nnc(SCc3ccc(C(=O)O)cc3)n2-c2ccccc2)c1 | inactive | inactive
17 | O=S1(=O)N=C(Oc2ccc(-c3ccccc3)cc2)c2ccccc21 | inactive | inactive
18 | Cc1cccc(-c2[nH]c(Cc3cccc(C(N)=O)c3)nc2-c2ccc3nccnc3c2)n1 | inactive | inactive
19 | O=C1CCCC2=C1C1(CCCC1)N=C(Nc1nc3cc(Br)ccc3o1)N2 | inactive | inactive
20 | Cc1cccc(-c2nnc(C)n2CCCn2ccnc2)c1N | inactive | inactive
21 | CCOC(=O)c1[nH]c2c(c1C)C(=O)CCC2 | inactive | inactive
22 | N#Cc1cc(NC(=O)Nc2cccc(-c3ccncc3)n2)ccc1Cl | inactive | inactive

Row | SMILES | Potency [1] | Potency [2]
23 | COc1ccc(OC)c(C2=Nn3c(nnc3-c3ccccc3OC)SC2)c1 | inactive | inactive
24 | Cc1ccc(NS(=O)(=O)c2ccc3c(c2)N(C)C(=O)CO3)cc1C | inactive | inactive
25 | COc1cc2ncnc(Nc3cccc(O)c3)c2cc1OC | inactive | inactive
26 | CC(C)c1ccccc1-c1nc(NCc2ccc(-c3cccnc3)cc2)c2cccn2n1 | inactive | inactive
27 | O=C(OCC#CCSc1nnc(-c2ccc3ccccc3c2)o1)c1ccc(F)cc1 | inactive | inactive
28 | c1cc(NC2CCNCC2)nc(-c2cnc3ccccn23)c1 | inactive | inactive
29 | O=C(Nc1ncc(Cc2ccc(C(F)(F)F)cc2)s1)c1ccc(-c2cccnc2)o1 | inactive | inactive
30 | CS(=O)(=O)Nc1ccc(-c2nc(NCc3ccc(-c4ccnc(C(F)(F)F)c4)cc3)c3ccccc3n2)cc1 | inactive | inactive
31 | Cc1ccc(NS(=O)(=O)c2ccc3c(c2)CCC(=O)N3C)cc1Cl | inactive | inactive
32 | CCCCC1CCC(C(=O)Nc2ccc(S(=O)(=O)Nc3cc(C)on3)cc2)CC1 (configuration not stated) | inactive | inactive
33 | COc1cc(OC)cc(N2CCN(C(=S)Nc3cc(C)cc(C)n3)CC2)c1 | inactive | inactive
34 | COC(=O)c1ccccc1S(=O)(=O)Nc1ccc(OC)cc1 | inactive | inactive
35 | COc1cc(O)c(C(CC(=O)N2CCCCCC2)c2ccc3c(c2)OCO3)c(OC)c1 (configuration not stated) | inactive | inactive
36 | COCCN(CCOC)c1nc(C)nc2c1nc(-c1ccccc1)n2CCN(C)C | inactive | inactive
37 | Cc1ccc(-c2cc(C(=O)Nc3ncco3)c3ccccc3n2)cc1C | inactive | inactive
38 | Cc1c[nH]c2nccc(Oc3c(F)cc(Nc4cc(Cl)nc(N)n4)cc3F)c12 | inactive | inactive
39 | CNc1oc(-c2cccc3cnccc23)nc1C#N | inactive | inactive
40 | c1cncc(-c2ccc(CNc3nc(-n4ccnc4)nc4ccccc34)cc2)c1 | inactive | inactive
41 | CCN1CCN(Cc2ccc(C(=O)Nc3ccc(C)c(Oc4ccc5c(c4)CC(=O)N5)c3)cc2C(F)(F)F)CC1 | inactive | inactive
42 | C#CCCC(=O)Nc1sc2c(c1-c1nc3ccccc3s1)CCNC2 | inactive | inactive
43 | Cc1sc(NC(=O)Cc2ccc3c(c2)OCO3)nc1-c1ccc2c(c1)CCN2C(=O)C1CCCCC1 | inactive | inactive
44 | N#CN/C(=N\c1nnc(-c2ccncc2)s1)Nc1ccc(F)c(C(F)(F)F)c1 | inactive | inactive

Row | SMILES | Potency [1] | Potency [2]
45 | FC(F)(F)c1cc(-c2ccc(CNc3nc(-c4ccccc4C(F)(F)F)nc4ccccc34)cc2)ccc1Cl | inactive | inactive
46 | Cc1cn2c(-c3cn[nH]c3)cnc2c(Nc2ccc(C(=O)N3CCNCC3)cc2F)n1 | inactive | inactive
47 | COc1cccc(S(=O)(=O)N2CCN(S(=O)(=O)c3ccc4c(c3)OCCO4)CC2)c1 | inactive | inactive
48 | CCOC(=O)c1cccc(-n2cnc(/C=C3\NC(=O)N(CC(=O)OC(C)(C)C)C3=O)c2)c1 | inactive | inactive
49 | COc1ccc(C2Nc3ccccc3C(=O)N2Cc2ccco2)cc1 (configuration not stated) | inactive | inactive
50 | Cc1ccc(S(=O)(=O)Nc2ccccc2C(=O)Nc2cccc(-c3ccccc3)c2)cc1 | inactive | inactive
51 | CC(=O)c1ccc(N2CCN(S(=O)(=O)c3ccc(N4CCCC4=O)cc3)CC2)cc1 | inactive | inactive
52 | Cc1nc(CNc2ncnc3ccc(-c4ccc(CO)o4)cc23)cs1 | inactive | inactive
53 | O=C(Cc1nc2ccc(Cl)cc2[nH]1)Nc1ccc(S(=O)(=O)Nc2nccs2)cc1 | inactive | inactive
54 | COc1cccc(C(=O)NC2CCN(C#N)CC2)c1 | inactive | inactive
55 | Cc1cc2c(s1)c1cnn(Cc3ccc(F)cc3)c(=O)c1n2C | inactive | inactive
56 | S=C(NCCCN(Cc1ccc(Cl)c(Cl)c1)c1ccc(Br)cn1)NCCc1cnc[nH]1 | inactive | inactive
57 | CN(C)c1ccc(-c2ccc(=O)n(CC(=O)NCCc3ccccc3)n2)cc1 | inactive | inactive
58 | Fc1ccc(-c2nnc(CCCCSc3nnc(-c4cccc5ccccc45)o3)o2)cc1 | inactive | inactive
59 | N#Cc1nc(Nc2cccc(Cl)c2)c2ncn(C3CCCC3)c2n1 | inactive | inactive
60 | Nc1ccc(-c2nnc(NC(=O)Nc3ccc(Cl)c(Cl)c3)s2)cc1 | inactive | inactive
61 | Clc1ccc(CN(CCCNc2ncnc(NCCCc3cnc[nH]3)n2)c2ccc(Br)cn2)cc1Cl | inactive | inactive
62 | Nc1ccc(Cl)cc1C(=O)c1ccc[nH]1 | inactive | inactive
63 | O=C1CCCC2=C1C(c1[nH]ncc1Cl)N=C(Nc1nc3ccc(Cl)cc3o1)N2 (configuration not stated) | inactive | inactive
64 | COc1cccc(CNc2ccc(S(=O)(=O)Nc3cnc4ccccc4c3)cc2)c1O | inactive | inactive
65 | CN1[C@@H]2CC[C@H]1CC(OC(c1ccccc1)c1ccccc1)C2 (some centres not stated) | inactive | inactive
66 | Cc1nc(NCc2ccccc2)c2nc(-c3ccccc3)n(CCCN3CCCCC3C)c2n1 (configuration not stated) | inactive | inactive

Row | SMILES | Potency [1] | Potency [2]
67 | Cc1cc(C)n2ncc(C(=O)Nc3ccc(Cl)c(Cl)c3)c2n1 | inactive | inactive
68 | CCNC(=O)c1ccc(-c2ccc3ncnc(NCc4nccs4)c3c2)o1 | inactive | inactive
69 | Cc1nnc(-c2ccccc2)n1CCCn1ccnc1 | inactive | inactive
70 | CS(=O)(=O)c1ccc(C(=O)OCC(=O)N2CCN(CCC3CCCCC3)CC2)cc1[N+](=O)[O-] | inactive | inactive
71 | Cc1ccc(NS(=O)(=O)c2cc3c(cc2Cl)NC(=O)C3)cc1C | inactive | inactive
72 | COC(=O)c1cc2c(C(F)(F)F)cc(-c3ccccc3)cc2n1O | inactive | inactive
73 | CCCn1c(-c2ccc(F)cc2)nc2c(N3CCN(CCC(=O)OCC)CC3)nc(C)nc21 | inactive | inactive
74 | NC(=O)C1CCN(c2nc(-c3ccc(C(F)(F)F)cc3)cs2)CC1 | inactive | inactive
75 | Cc1noc(C)c1-c1ccc(Nc2nc(-c3ccncc3)nc3ccccc23)cc1F | inactive | inactive
76 | CS(=O)(=O)c1ccc(C(=O)OCC(=O)N2CCOCC2)cc1[N+](=O)[O-] | inactive | inactive
77 | O=C(Cc1ccc2ccccc2c1)Nc1ccc(S(=O)(=O)Nc2nccs2)cc1 | inactive | inactive
78 | Cc1ccc(C2N=C(Nc3nc4ccccc4o3)NC3=C2C(=O)CCC3)s1 (configuration not stated) | inactive | inactive
79 | COc1cc(O)c(C(CC(=O)N2CCC(Cc3ccccc3)CC2)c2ccc(C)cc2)c(OC)c1 (configuration not stated) | inactive | inactive
80 | O=C(Nc1ccc(Cl)c(Cl)c1)Nc1nnc(-c2ccncc2)s1 | inactive | inactive
81 | CCNC(=O)c1ccc(-c2ccc3ncnc(NCC(C)(C)C)c3c2)o1 | inactive | inactive
82 | CC(C)Oc1ccc(-c2ccc(=O)n(CC(=O)NCCc3ccccc3)n2)cc1 | inactive | inactive
83 | O=C1CCc2cc(S(=O)(=O)Nc3ccc(F)c(Cl)c3)ccc2N1 | inactive | inactive
84 | CC(C)(C)OC(=O)N[C@@H](Cc1ccc(O[S+](=O)([O-])c2cccc3cnccc23)cc1)C(=O)N1CCN(c2ccccc2)CC1 | inactive | inactive
85 | Cc1cccc(-c2ccc3ncnc(NCc4cccc(F)c4)c3c2)c1 | inactive | inactive
86 | Cc1cccc(-n2cnc3cc(C(=O)N4CCC(c5ccccc5)CC4)ccc32)c1 | inactive | inactive
